About 83,000 compounds went through this panel and 20% of them were active in at least one assay; those are over-represented in the sample as a whole.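 For each line, cells grew in 96-well plates with the test compound present at a single concentration for 48 hours.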 Values without a mark were called inactive. Active and inactive are the calls of the source. Rule for the calls: active = growth percent below 10; inactive = the rest.
Tests used:
Experiment in all cases: NCI-60 one-dose screen, 48 h (100 = growth as untreated, 0 = no growth, -100 = all killed)
Settings in all cases: 10 µM
NCI-H23 lung = system: NCI-H23 lung
NCI-H226 lung = system: NCI-H226 lung
NCI-H322M lung = system: NCI-H322M lung
HOP-62 NSCLC = system: HOP-62 NSCLC
NCI-H460 lung = system: NCI-H460 lung
HOP-92 NSCLC = system: HOP-92 NSCLC
NCI-H522 lung = system: NCI-H522 lung
A549/ATCC NSCLC = system: A549/ATCC NSCLC
786-0 renal = system: 786-0 renal
COLO 205 colon = system: COLO 205 colon

Structure (SMILES)	growth (NCI-H23 lung)	growth (NCI-H226 lung)	growth (NCI-H322M lung)	growth (HOP-62 NSCLC)	growth (NCI-H460 lung)	growth (HOP-92 NSCLC)	growth (NCI-H522 lung)	growth (A549/ATCC NSCLC)	growth (786-0 renal)	growth (COLO 205 colon)
CCN1CCN(c2ccc(NC(=O)Nc3ccc4c(c3F)CCN4c3ccnc(C(=O)NC)c3)cc2C(F)(F)F)CC1	-79.4% (active)	95%	90.5%	-49.3% (active)	-87.6% (active)	82.3%	110%	-81.4% (active)	-95.9% (active)	120%
Cc1cccc(-c2nc(Nc3ccccc3C(=O)O)c3ccccc3n2)c1	20.8%	36.1%	48.7%	46.2%	19.1%	-5.02% (active)	59.9%	43.6%	25%	121%
O=[N+]([O-])c1ccc(-c2nc(-c3ccccc3)c(-c3ccccc3)n2-c2ccc(S(=O)(=O)Nc3ncccn3)cc2)cc1	23.9%	27.7%	65.7%	61.9%	31.3%	5.67% (active)	69.4%	60%	35.9%	125%
O=c1c2ccccc2nc(COc2ccccc2)n1/N=C/c1ccc(N2CCCC2)cc1	85%	105%	91.2%	108%	105%	75.5%	81.7%	92.2%	92.8%	142%
CO[C@@H]1CSSC1Cn1nc(-c2ccc(Oc3ccccc3)cc2)c2c(N)ncnc21 (stereo not given in full)	46.4%	31.1%	63%	86.4%	16.5%	35.9%	1.33% (active)	35.7%	45.3%	52%
CC(=O)Nc1ccc(-c2cn(-c3cccc(C(=O)Nc4ccc(Cl)c(C(F)(F)F)c4)c3)nn2)cn1	-67.6% (active)	-72.8% (active)	-18.7% (active)	-60.2% (active)	-73.3% (active)	-30.8% (active)	-63.2% (active)	-43.4% (active)	-34.4% (active)	-40.9% (active)
O=C(Nc1cccc([N+](=O)[O-])c1)Nc1cccc([N+](=O)[O-])c1	65.5%	74.4%	89.2%	92.7%	70.5%	80.4%	64.8%	82.2%	74%	121%
O=C(NO)c1ccc(CN2CCN(c3nc(-c4ccccc4)c4ccccc4n3)CC2)cc1	-5.08% (active)	3.26% (active)	23.6%	2.94% (active)	6.1% (active)	37%	-21.2% (active)	1.35% (active)	14%	6.97% (active)
O=c1[nH]c2ccccc2cc1CSc1ccc(Nc2nccc(-c3ccc(Cl)cc3)n2)cc1	-26.6% (active)	-70.5% (active)	0.401% (active)	-68% (active)	-59.6% (active)	-68.1% (active)	2.64% (active)	-39.7% (active)	-80.1% (active)	-16% (active)
COc1ccc(CN2[C@@H](C(=O)NCc3ccc(C(=O)NO)cc3)Cc3c([nH]c4ccccc34)[C@@H]2C)cc1	15.2%	45.8%	30.5%	37.7%	11.7%	2.77% (active)	-5.15% (active)	41.6%	39.7%	-12.6% (active)
C/C(=C\CC/C=C(\C)CC/C=C(\C)CC[C@@H](O)C(C)(C)O)CC/C=C(\C)CC[C@@H](O)C(C)(C)O	31.8%	38.8%	98.1%	96.6%	32%	26%	21.8%	26.1%	47.4%	41.9%
CC(=O)c1cc(C(=O)N2c3ccccc3Sc3ccccc32)n2ccc(C)cc12	42%	40.2%	72.2%	58.6%	12.3%	38.1%	49.6%	56.9%	44.5%	67.7%
N#Cc1ccc(NC(=O)CSc2ccc(-c3ccc(Br)cc3)nn2)cc1	51.3%	44.8%	76.6%	88.6%	64.6%	70.2%	52%	64.7%	80.2%	112%
COc1ccc(CCN2C(=O)/C(=C/c3csc(C#N)n3)SC2=S)cc1	24.3%	98.5%	86.4%	83.5%	68.2%	-5.5% (active)	-69.8% (active)	89%	-55.2% (active)	-75% (active)
C=CC(=O)Nc1ccc(C(=O)/C=C/c2ccc(N(C)CCF)cc2)c(O)c1	-26.7% (active)	-11% (active)	25.6%	-27.5% (active)	-9.21% (active)	-3.32% (active)	-76.9% (active)	-60.7% (active)	-42.2% (active)	-69.1% (active)
COc1ccccc1NCc1ccc(CO)n1-c1ccc(C)cc1	94.3%	81.3%	100%	88.1%	111%	80.5%	93.7%	100%	104%	120%
O=C(Nc1nc2ccc([N+](=O)[O-])cc2s1)Nc1ccccc1I	-6.9% (active)	-7.84% (active)	-0.431% (active)	7.62% (active)	6.36% (active)	-28.1% (active)	-23.7% (active)	3.05% (active)	0.486% (active)	-94.2% (active)
Brc1ccc(N/N=C/c2c[nH]c3ccccc23)nc1	41.1%	35.5%	47.6%	32%	9% (active)	-28.4% (active)	24.9%	37.7%	0.458% (active)	48.8%
O=c1oc2ccc(-c3ccc(F)cc3F)cc2c(=O)n1-c1ccc(F)c(Cl)c1	-49.8% (active)	-24.8% (active)	-1.73% (active)	-25.9% (active)	-0.567% (active)	-22% (active)	-17.7% (active)	8.87% (active)	7.54% (active)	7.64% (active)
CN1C/C(=C\c2ccc(O)cc2O)c2[o+]c3cc(O)ccc3cc2C1	56.6%	56.3%	88%	77.8%	35.8%	58.8%	-0.58% (active)	99.5%	41.7%	58.3%
COc1ccc(-c2cc(-c3cc(C(=O)c4ccccc4)n4ccc(C)cc34)nc(N)c2C#N)cc1	55%	36.4%	83.7%	29.7%	44.5%	-7.39% (active)	71.5%	79.9%	13.5%	73%
C/C(=N\N=C\c1ccc(N(C)C)cc1)c1ccc2c(c1)Nc1ccccc1S2	31.4%	16.8%	79.5%	62.2%	25%	59.5%	48.5%	50.5%	67.5%	60.4%
COc1ccc(C2N(c3ccc(Br)cc3)N=C(C(C)=O)N2[C@H]2[C@H](OC(C)=O)O[C@H](COC(C)=O)[C@@H](OC(C)=O)[C@@H]2OC(C)=O)cc1 (stereo not given in full)	75.4%	69.6%	73.7%	92%	52.1%	79.2%	48.1%	66.1%	92.6%	88.1%
C=C1CCC2C3(C)COC(c4cc(F)cc(F)c4)OC3CCC2(C)C1C/C=C1/C(=O)OCC1O (stereo not given)	-39.2% (active)	-20.9% (active)	24.5%	-64.1% (active)	13.1%	-52.4% (active)	-79.8% (active)	4.7% (active)	-90.5% (active)	-68% (active)
O=C(CN1CCN(c2ncnc3c2cnn3-c2ccccc2)CC1)Nc1nncs1	-55.1% (active)	43.9%	84.8%	-52.7% (active)	-22.1% (active)	-70.9% (active)	-79.3% (active)	-32.5% (active)	-80.9% (active)	-50.2% (active)
Cc1nn(-c2ccccc2)c2ncn(CC(=O)N/N=C/c3c[nH]c4ccccc34)c(=O)c12	95.4%	93.1%	93.5%	95.6%	92.9%	80.5%	89%	85.4%	88%	109%

Reference: PubChem BioAssay (NCI)
